TGFb inhibitor – TGF-b pathway inhibition; HepG2 CAGA-GFP TGF-b/SMAD3 reporter, GFP fluorescence, 18 h; TGF-beta stimulated, 500 pg/mL final; Potency, µM (doses to about 46.1 µM), for inactives: top-dose activity, negative = inhibition, actives largely listed as inhibitors; 410,000 compounds, 1.2% hits; also: % is scaled to controls: 0 for no effect and ±100 for the full control effect; nearly all actives have a fitted effect of over 65% in size
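TGF-beta reporter screen: HEPG2 CAGA-GFP, 1% FBS, 500 pg/mL TGF-beta final, 18 h; per-cell GFP summed per well; curves fitted and categorized by class.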
Gal4-VP16 FLuc – inhibits Gal4-VP16 luciferase reporter, ROR gamma counter-screen. AID 2546. Potency, µM (top dose mostly 53.6 µM), without a hit: top-dose activity, negative = inhibition, actives largely listed as inhibitors. 310,000 compounds, 3.5% hits. Drosophila S2 Gal4-VP16 UAS-luciferase, luminescence, 20 h;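 also: Gal4-VP16 expression switched on by copper sulfate through the metallothionein promoter; % is scaled to controls: 0 for no effect and ±100 for the full control effect; nearly all actives have a fitted effect of over 50% in size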
RORg inh – ROR gamma (mouse) transcription inhibition | P51450 | Drosophila S2 Gal4-RORgamma UAS-luciferase reporter, 20 h | Potency, µM (highest dose often 53.6 µM), inactives show at the highest dose activity change, negative = inhibition, actives largely listed as inhibitors | 310,000 compounds, 5.4% hits; also: % is scaled to controls: 0 for no effect and ±100 for the full control effect; nearly all actives have a fitted effect of over 60% in size
Target sequence (P51450 whole entry, looked up, the tested form may be a part): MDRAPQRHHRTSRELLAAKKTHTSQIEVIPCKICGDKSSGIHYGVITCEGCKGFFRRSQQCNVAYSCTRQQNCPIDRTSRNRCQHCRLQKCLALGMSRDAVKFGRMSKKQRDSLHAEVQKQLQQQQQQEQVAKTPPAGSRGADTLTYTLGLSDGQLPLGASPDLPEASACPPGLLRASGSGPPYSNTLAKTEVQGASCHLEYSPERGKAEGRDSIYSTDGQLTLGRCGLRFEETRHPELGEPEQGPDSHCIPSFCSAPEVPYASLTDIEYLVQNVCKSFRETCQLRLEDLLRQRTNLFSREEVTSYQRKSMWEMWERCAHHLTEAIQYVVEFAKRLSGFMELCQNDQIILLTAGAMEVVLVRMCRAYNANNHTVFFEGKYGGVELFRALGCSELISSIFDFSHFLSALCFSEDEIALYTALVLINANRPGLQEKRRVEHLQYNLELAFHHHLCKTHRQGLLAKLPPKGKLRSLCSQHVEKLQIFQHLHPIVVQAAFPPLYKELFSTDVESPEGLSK
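Stable Schneider cell line, Gal4 DNA-binding domain fused to ROR gamma, UAS-luciferase. Cmpd 1 hr RT → CuSO4 700 uM final → 20 hr RT → luciferase reagent 10 min → luminescence.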
ATXN viability – viability counter-screen for ATXN expression inhibitors | S2 cells (HEK-293 line with an ATXN2-luciferase reporter) viability, CellTiter-Fluor protease fluorescence, 24 h | 400,000 compounds, 0.49% hits | AID 651635 | Potency, µM (top dose mostly 56.7 µM), usual class: cytotoxic; also: nearly all actives have a fitted effect of over 40% in size
HepG2 tox – counter-screen for TGF-b inhibitors: cytotoxicity in HepG2 cells; HepG2 CAGA-GFP viability, ATP luminescence, 18 h; Potency, µM (doses to about 46.1 µM), inactives show at the top dose activity change, negative = cytotoxicity, actives largely listed as cytotoxic; 410,000 compounds, 0.76% hits
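HepG2 CAGA-GFP cells (1000/well, DMEM with 1% FBS) received compound, then TGF-beta at 500 pg/mL final, and were incubated 18 hours at 37 degrees C. Viability was read by CellTiter-Glo luminescence. Media-only wells were set as complete cell-killing and DMSO as no toxicity.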
ATXN2 expr inh – ATXN2 expression inhibition. Potency, µM (highest dose often 57 µM), inactives show at the highest dose activity change, negative = inhibition, hits mostly inhibitors. AID 1745845. HEK-293 ATXN2-luciferase reporter, luminescence, 24 h. 360,000 compounds, 0.72% hits; also: % is scaled to controls: 0 for no effect and ±100 for the full control effect; nearly all actives have a fitted effect of over 55% in size
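ATXN2-luciferase reporter cells (luciferase flanked by upstream and downstream ATXN2 gene portions) were treated 24 h at 37 °C with compounds at up to 57 uM. SteadyGlo luminescence gave expression; GF-AFC fluorescence gave viability.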
* hit, by the source's call; i = inactive; ? = inconclusive; · = no result given; [ ] = another dose, or the depositor's remark. In the library only some 6.1% were active in any assay of this set; here they are far more common. Calls follow the shape of the dose curve; as a rule, active = well fitted curve in the direction sought with a large enough effect; inconclusive = small, poorly fitted or top-dose-only effect, or another doubt; inactive = no such curve, though single readings can be large; an effect the other way counts as inactive or inconclusive. Potency is read from the fitted curve at half-maximal effect.

SMILES	TGFb inhibitor	Gal4-VP16 FLuc	RORg inh	ATXN viability	HepG2 tox	ATXN2 expr inh
CC(=O)Nc1ccc(NC(=O)C2(c3cccs3)CCOCC2)cc1	0%	·	·	·	0%	·
COc1ccc(-n2c(N)c(C(=O)NCc3ccco3)c3nc4ccccc4nc32)cc1	?	-16%	-21%	i	-33%	?
S=C(NCc1ccccc1)Nc1cccc2cnccc12	-2%	?	-7%	i	12%	?
C[n+]1cccc(O)c1SCc1ccccc1	?	·	·	14µM*	-64%	?
COc1ccc(-n2cc(C(=O)OCc3ccc(Cl)cc3)c3ccccc3c2=O)cc1	43%	·	·	·	-6%	·
COc1ccc(C(C)(O)c2nc(-c3cccc(C(C)C)c3)cs2)cc1 (stereo not given)	?	·	·	i	20µM*	?
Nc1cc2c3c(cccc3c1)C(=O)N(CCN1CCCC1)C2=O	?	-17%	-36%	?	-15%	?
O=C(Nc1nc(=O)c2ccccc2s1)c1ccc(F)cc1	?	2.8µM*	7.1µM*	i	-32%	50%
CCOc1cccc2sc(N3CCN(C(=O)C(C)(C)C)CC3)nc12	-27%	·	·	·	-9%	·
CCOC(=O)c1[nH]nc(-c2cc(CC)c(O)cc2O)c1-c1cscn1	0%	13µM*	?	i	-34%	-36%
COCc1ccc(CN2CCOc3ccc(C4=Cc5ccccc5C4)cc3C2)o1	·	·	·	i	·	·
CSc1nnc(-c2ccccc2SC)o1	-15%	6%	-2%	i	2%	-28%
Oc1cccc2ccc(/C=C/c3cccs3)nc12	?	?	13µM*	i	-22%	0%
CC(C)(C)c1ccc(OCC(=O)N/N=C/c2cc(Br)ccc2OC(=O)c2ccco2)cc1	1%	1.3µM*	0.25µM*	?	-5%	?
COc1ccc(NC(=O)c2cccc(NC(=O)c3ccccc3)c2)cc1	-11%	27%	?	i	-24%	3%
CCOc1ccc(NC(=O)c2nc(S(=O)(=O)Cc3ccccc3C)ncc2Cl)cc1	13µM*	·	·	·	-101%	·
N#CC1=C(N)SC(N)=C(C#N)C1Cc1ccccc1	-9%	4%	7%	i	-28%	-6%
Cc1nc2ccc(NC(=O)c3ccc(Cl)c([N+](=O)[O-])c3)cc2s1	4%	?	25%	i	12%	20%
Cc1cc(C)c(NC(=O)CN2C(=O)CCn3nc(-c4cccn4C)cc32)c(C)c1	-6%	·	·	i	-14%	-6%
O=C(Nc1ccncc1)Nc1cccc(C(F)(F)F)c1	-14%	-22%	?	i	-23%	-20%
CC(NC(=S)NC1CCCCC1)c1ccc(C(C)(C)C)cc1 (stereo not given)	?	2µM*	1.6µM*	i	-15%	?
CCN(CC)CCCNC(=O)C(C)n1nc(C)n2c(cc3occc32)c1=O (stereo not given)	0%	·	·	i	12%	-1%
Cc1cccc(CC(C)NC(=O)CCc2nnc(-c3ccccc3)o2)n1 (stereo not given)	-3%	-5%	7%	i	2%	·
Cc1cc(C)c2c(CC(=O)Nc3cc(C(F)(F)F)ccc3Cl)coc2c1	0%	·	·	i	-1%	12%
C/C(Cn1nnc([N+](=O)[O-])n1)=N\NC(=O)c1ccccc1	11µM*	?	10µM*	?	-49%	-15%
COCCn1c(SCC(=O)Nc2ccc(F)c(Cl)c2)nc2c(oc3ccccc32)c1=O	?	·	·	i	-13%	-7%
CCC(C)NC(=S)Nc1ccc2nc(N3CCOCC3)cc(C)c2c1 (stereo not given)	-2%	?	10µM*	?	-25%	·
